Data from PubChem BioAssay (NCATS).
Results filed as inconclusive are left out. A structure can be active in one record and inactive in another. Active and inactive are the calls of the source. Calls come from the whole dose curve; as a rule, active = well fitted cell-killing curve with a large enough effect; inconclusive = small, poorly fitted or top-dose-only effect, or effect the other way; inactive = flat fitted curve, though single readings scatter.
% is set by controls: 0 for no effect and ±100 for the full control effect; potency is the fitted concentration of half-maximal effect.

The compounds below were run on CAOV3 (assay: Primary qHTS to identify gynecologic anti-cancer compounds using libraries of approved drugs and bioactive compounds (AID 1345084; note: nearly all actives have a fitted effect of over 55% in size)). Settings: Gynecologic cancer cell panel viability, ATPlite luminescence, 48 h; series mostly up to 57.5 µM; activity change, negative = cytotoxicity: at the top concentration.
Excerpt: National Center for Advancing Translational Sciences [NCATS] Assay Overview: Chemotherapeutic drug responses vary from cancer to cancer and from patient to patient. These variations could be caused by a number of factors including patient genomic background, tumor mutations, tumor heterogeneity, and aspects of drug treatment. Chemotherapeutic drug resistance is also a common issue and can lead to ineffective treatment and patient death. Here we have profiled the cell killing effects of thousands of compounds to characterize the responses in three gynecological cancers, identify cancer-selective compounds, and understand the diversity of responses to these compounds from pan-cancer suppressors to single cell line selective compounds. In this assay, we screened a 7,914 compound drug library that included approved drug and bioactive compounds in six ovarian, three cervical, and […] placental cancer cell lines using the ATPlite assay for cell viability. […] The cervical cancer cell lines included HeLa, Ca Ski, and C-33 A. The placental cancer cell lines included JEG-3. HEK 293T cells were used as the control cell line to determine the selectivity index. ATPlite is a luminescence based assay reliant on the conversion of a luciferase substrate to light in the presence of ATP. As a cytotoxic compound will suppress growth and decrease the number of cells, the concentration of ATP will decrease, and less light signal will be detected in the well.
Assay Protocol Summary: 1,000 cells in 4 uL of media were dispensed into white, solid bottom 1536-well plates using a Multidrop Combi (Thermo Scientific). The Assay plates were incubated for 16 hours at 37 C with 5% CO2 in assay plates, followed by the addition of 23 nL of DMSO or drug dissolved in DMSO. Each compound was assayed in five concentrations (0.092, 0.46, 2.3, 11.5, and 57.5 uM), using the automated Wako 1536 Pin Tool workstation and incubated at 37 C with 5% CO2 48 hours. 4 uL of ATPlite, the ATP monitoring reagent, was then added to the each well of the assay plates using the Multidrop Combi reagent dispenser followed by incubation for 15 minutes at room temperature. The resulting luminescence was measured using the ViewLux plate reader.
In the case of CN(C)CCOc1cc(-c2cn[nH]c2)ccc1NC(=O)C1COc2ccccc2O1 (stereo not given), the “activity change, negative = cytotoxicity” value is reported as 0% (inactive). CCCCC[C@H](O)C=C[C@H]1[C@H](O)CC(=O)[C@H]1CC=CCCCC(=O)O was tested, and the “activity change, negative = cytotoxicity” value was 9.76% (inactive). With NC(=O)c1ccc(N(C(N)=O)c2c(F)cccc2F)nc1-c1ccc(F)cc1F the “activity change, negative = cytotoxicity” value was 4.19% (inactive). COc1ccc(Cn2ccc3ccc(C(=O)NO)cc32)cc1 was tested, and the “activity change, negative = cytotoxicity” value was -12.3% (inactive). In the case of COc1cc2ncnc(Nc3cc(Br)c(O)c(Br)c3)c2cc1OC, the “activity change, negative = cytotoxicity” value is reported as 10.2% (inactive). O=C(CCCN1CCN(c2ccc(F)cc2)CC1)NC1c2ccccc2CSc2ccccc21 (stereo not given) was tested, and the “activity change, negative = cytotoxicity” value was -5.04% (inactive). With O=C(Nc1cccc2c(=O)cc(-c3nn[nH]n3)oc12)c1ccc(OCCCCc2ccccc2)cc1 the “activity change, negative = cytotoxicity” value was 4.09% (inactive). With C[C@@H](NC(=O)c1ncnc(N)c1Cl)c1ncc(C(=O)Nc2cc(C(F)(F)F)c(Cl)cn2)s1 the “activity change, negative = cytotoxicity” value was -35% (inactive). For Nc1[nH]nc2nnc(-c3c(-c4ccccc4)nn4ccccc34)cc12, the “activity change, negative = cytotoxicity” value was -4.92% (inactive). With CN1CCN(c2cccc(Nc3nc4c(-c5ccc(S(C)(=O)=O)cc5)cccn4n3)c2)CC1 the “activity change, negative = cytotoxicity” value was -25.5% (inactive). In the case of N#CC1(c2cccc(C(=O)Nc3cc(Oc4ccc5nc(NC(=O)C6CC6)sc5n4)ccc3F)c2Cl)CC1, the Potency is reported as 11.2 µM (active). With CC[C@H](CC#N)OC(=O)N[C@@H](C)c1cccc(NC(=O)Nc2ccc(-c3cnco3)c(OC)c2)c1 the “activity change, negative = cytotoxicity” value was -7.82% (inactive). With Cn1c(=O)c(-c2c(Cl)cccc2Cl)cc2cnc(Nc3cccc(C(=O)O)c3)nc21 the “activity change, negative = cytotoxicity” value was 1.36% (inactive). For COc1nc(C)cnc1NS(=O)(=O)c1cccnc1-c1ccc(-c2nnco2)cc1, the “activity change, negative = cytotoxicity” value was 13.9% (inactive). In the case of OC[C@H]1O[C@@H](OCCc2ccc(O)cc2)[C@H](O)[C@@H](O)[C@H]1O, the “activity change, negative = cytotoxicity” value is reported as -14.6% (inactive). In the case of CCNC(=O)c1noc(-c2cc(C(C)C)c(O)cc2O)c1-c1ccc(CN2CCOCC2)cc1, the “activity change, negative = cytotoxicity” value is reported as -39.5% (inactive). In the case of O=C1C(c2c(O)[nH]c3ccccc23)=Nc2ccccc21, the “activity change, negative = cytotoxicity” value is reported as -4.44% [at 25.3 µM] (inactive). With C[C@@H]1C[C@H]2[C@@H]3CCC4=CC(=O)C=C[C@]4(C)[C@@]3(F)[C@@H](O)C[C@]2(C)[C@@]1(O)C(=O)CO the “activity change, negative = cytotoxicity” value was -24.3% (inactive). O=S(=O)(O)c1ccc2cc(N=Nc3cc(S(=O)(=O)O)c4cccnc4c3O)ccc2c1 was tested, and the “activity change, negative = cytotoxicity” value was 0.111% (inactive). For CC1=C(C(=O)Nc2cc3cn[nH]c3cc2F)C(c2ccc(C(F)(F)F)cc2)CC(=O)N1 (stereo not given), the “activity change, negative = cytotoxicity” value was 18.6% (inactive). In the case of COc1ccc(-c2nc3ccc(C4=NNC(=O)CC4C)cc3[nH]2)cc1 (stereo not given), the Potency is reported as 17.8 µM (active) and inactive. With N#Cc1ccc(Oc2ccc3c(c2)COB3O)cc1 the “activity change, negative = cytotoxicity” value was 1.31% (inactive). With CS(=O)(=O)c1ccc(C2=C(c3ccccc3)C(=O)OC2)cc1 the “activity change, negative = cytotoxicity” value was 15.2% (inactive). For Cc1cc(C(C)Nc2ccccc2)c2nc(N3CCOCC3)cc(=O)n2c1 (stereo not given), the “activity change, negative = cytotoxicity” value was -13.5% (inactive). With CNC(=O)c1c(-c2ccc(F)cc2)oc2cc(N(CCO)S(C)(=O)=O)c(C3CC3)cc12 the “activity change, negative = cytotoxicity” value was 12.4% (inactive). For CNC(=O)c1ccc2c(C(=Nc3cccc(CN(C)C)c3)c3ccccc3)c(O)[nH]c2c1, the “activity change, negative = cytotoxicity” value was -4.31% (inactive). In the case of CN(C)CCCNC(=O)c1ccc(-c2cc(O)c3ncccc3c2)cc1, the “activity change, negative = cytotoxicity” value is reported as 11% (inactive). With CN(C)c1nc(Cc2ccc(NC(=O)c3ccc(C(F)(F)F)cc3)cc2)nc(N(C)C)c1CC(=O)O the “activity change, negative = cytotoxicity” value was 0.17% (inactive). COc1ccc(-c2ccc3ncc4c(c3c2)n(-c2ccc(N3CCNCC3)c(C(F)(F)F)c2)c(=O)n4C)cn1 was tested, and the Potency was 2.51 µM (active). Cc1ccccc1C(C(=O)NC1CCCCC1)N(C(=O)CNc1ccc(C#N)cc1)c1cccc(F)c1 (stereo not given) was tested, and the “activity change, negative = cytotoxicity” value was 22.6% (inactive). In the case of O=C(Nc1ccc(OC(F)(F)F)cc1)c1sccc1NCc1ccnc2ccccc12, the “activity change, negative = cytotoxicity” value is reported as -7.04% (inactive). For COc1ccc(-c2cc3nccn3c(Nc3ncccc3C(N)=O)n2)cc1OC, the “activity change, negative = cytotoxicity” value was -27% (inactive). O[C@@H](COc1cccc2ncccc12)CN1CCN(C2c3ccccc3[C@@H]3[C@H](c4ccccc42)C3(F)F)CC1 (stereo not given in full) was tested, and the “activity change, negative = cytotoxicity” value was 8.36% (inactive). In the case of Cc1nc2c([nH]1)CCN(C(=O)c1ccc(NC(=O)c3ccccc3-c3ccccc3)cc1)c1ccccc1-2, the “activity change, negative = cytotoxicity” value is reported as 16.4% (inactive). With Cc1cc(-c2ncc(CC(=O)Nc3ccc(-c4cnccn4)cn3)cc2C)ccn1 the “activity change, negative = cytotoxicity” value was -25% (inactive). With Fc1ccc(CNc2ncnc3ccc(F)cc23)cc1 the “activity change, negative = cytotoxicity” value was 0.471% (inactive). In the case of Cc1ccccc1-n1c(Cn2nc(-c3cccc(O)c3)c3c(N)ncnc32)nc2cccc(C)c2c1=O, the “activity change, negative = cytotoxicity” value is reported as -14.5% (inactive). With C[C@H](c1ccc(F)cc1CCCC(=O)O)N(c1cc(F)ccc1F)S(=O)(=O)c1ccc(Cl)cc1 the “activity change, negative = cytotoxicity” value was 18.8% (inactive). In the case of CCn1c(-c2nonc2N)nc2cncc(CNC3CCNCC3)c21, the “activity change, negative = cytotoxicity” value is reported as -16.5% (inactive). Cc1cnc(-c2cc(N3CCN(C(=O)CCS(C)(=O)=O)CC3)ncc2Cl)c(C)c1 was tested, and the “activity change, negative = cytotoxicity” value was 21.4% (inactive).
